# Bioassay records (PubChem)
# Most compounds without a hit are left out; they make up all but 0.4% or so of the library.
# Rac1 wt GTP bind = alters GTP binding to wildtype human Rac1; GST-Rac1 beads, fluorescent GTP binding, flow cytometry; actives lie on both sides; 0 = cold GTP competed, 100 = untreated; GTP binding activity (% of control), % at 10 µM; 190,000 compounds, 0.27% hits; AID 757;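 active = GTP binding activity at least 20 points away from the 100% control level, either lower or higher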
# HRas wt GTP = human HRas wildtype GTP binding, change in either direction; GTP binding activity, % at 10 µM; 190,000 compounds, 0.14% hits; AID 759; GST-Ras wt beads, Bodipy-FL-GTP binding, flow cytometry; actives lie on both sides; P01112;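 active = GTP binding activity at least 20% away from the 100% baseline, either lowered as inhibitor or raised as activator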
# Target sequence (P01112 whole entry, looked up): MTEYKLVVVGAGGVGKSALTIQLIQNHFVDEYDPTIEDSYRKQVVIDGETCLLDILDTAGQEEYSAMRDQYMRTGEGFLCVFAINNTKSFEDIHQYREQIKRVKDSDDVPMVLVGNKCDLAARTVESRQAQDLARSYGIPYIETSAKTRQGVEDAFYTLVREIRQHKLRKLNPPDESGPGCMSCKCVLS
# Rab7 wt GTP bind = alters GTP binding to wildtype dog Rab7; GST-Rab7 beads, fluorescent GTP binding, flow cytometry; actives lie on both sides; untreated = 100%, excess cold GTP = 0%; GTP binding activity (percent of control), % at 10 µM; 190,000 compounds, 0.055% hits;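 active = fluorescent GTP binding to Rab7 beads changed by at least 20 points from the 100% baseline, either direction, mostly lower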;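 note: median green fluorescence of bound Bodipy-FL-GTP per Rab7 bead population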
# Cdc42 wt = modulators (inhibitors or activators) of GTP binding to human Cdc42 wildtype; GST-Cdc42 beads, Bodipy-GTP binding, flow cytometry; actives lie on both sides; percent activity (GTP binding), % at 10 µM; 190,000 compounds, 0.2% hits; AID 761;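 active = percent activity GTP binding at least 20 points away from the 100% baseline, either down as inhibitor or up as activator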;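 note: median bead fluorescence of bound Bodipy-FL-GTP at 100 nM; below 100% means less GTP binding so inhibitor and above means activator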
# Target sequence (P60953 whole entry, looked up): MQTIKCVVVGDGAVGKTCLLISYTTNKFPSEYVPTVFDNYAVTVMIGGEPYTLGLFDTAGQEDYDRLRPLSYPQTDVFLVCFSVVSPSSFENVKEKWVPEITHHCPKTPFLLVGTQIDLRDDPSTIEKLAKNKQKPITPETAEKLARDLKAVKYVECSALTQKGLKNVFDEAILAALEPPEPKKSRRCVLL
# Rab2A wt mod = changes GTP binding to wildtype dog Rab2A, up or down | P61105 | GST-Rab2 wt beads, Bodipy-GTP binding, flow cytometry | GTP binding activity, % at 10 µM | 190,000 compounds, 0.19% hits;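 active = GTP binding activity at least 20 points away from 100%, either lowered or raised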
# Rac1 mut GTP = modulators of GTP binding to human Rac1 activated mutant; GST-Rac1 activated beads, fluorescent GTP binding, flow cytometry; actives lie on both sides; 100% means binding = to untreated wells; percent activity (GTP binding), % at 10 µM; 190,000 compounds, 0.11% hits; P63000;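 active = GTP binding at least 20 percentage points away from the 100% baseline, in either direction, so actives lie on both sides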
# A number is an active result; . = inactive; / = no result shown; [ ] = dose if it differs, or a comment.
SMILES,Rac1 wt GTP bind,HRas wt GTP,Rab7 wt GTP bind,Cdc42 wt,Rab2A wt mod,Rac1 mut GTP
COc1ccc2[nH]cc(CCNS(=O)(=O)c3ccccc3)c2c1,.,.,.,.,.,.
Cc1cccc(CSc2ncccc2C(=O)O)c1,161[activator],129[activator],120[activator],149[activator],132[activator],134[activator]
O=S1(=O)N=C(N(CCO)/N=C/c2ccncc2)c2ccccc21,56,67,.,64,66,76
O=C(CSc1ccc2nnc(-c3ccncc3)n2n1)Nc1nccs1,71,.,.,79,.,.
COc1ccc(-n2cccc2/C=C2/NC(=O)N(c3cccc(Cl)c3)C2=O)cc1,.,.,.,.,.,.
O=C(Nc1ccc(Cl)cc1Cl)N1CCN(c2ncccn2)CC1,.,.,.,.,.,.
CN(C)CCN(C(=O)c1ccccc1Cl)c1nc2c(Cl)cccc2s1,.,.,.,.,.,.
Cc1ccc(/C=N/NC(=O)C2CCN(Cc3ccc(F)cc3Cl)CC2)o1,.,.,78.0,.,.,.
Nc1nn2c(-c3ccccc3)cc(=O)[nH]c2c1N=Nc1ccc(Br)cc1,76,.,.,75,75,76
CC(C)c1csc(CN2CCC(N3CCC(C(=O)N4CCOCC4)CC3)CC2)n1,.,.,.,.,.,.
Cc1cc2[nH]c3c(c[n+](C)c4ccccc34)c2cc1C,76,.,.,.,.,.
N#C/C(=C\c1ccc(-c2ccc(C(=O)O)cc2)o1)c1nc2ccccc2[nH]1,71,.,.,78,77,.
COCCn1c(N)c(C(=O)Nc2sc3c(c2C(=O)OC)CCCC3)c2nc3ccccc3nc21,77,63,.,63,69,.
O=C(CCc1nc2ccccc2c(=O)[nH]1)OCC(=O)N1CCc2ccccc21,.,.,.,.,.,.
COc1ccc(CNc2nc3ccccc3n2Cc2ccc(C)cc2)cc1OC,142[activator],121[activator],.,131[activator],123[activator],125[activator]
CN1/C(=C\C=C(/C#N)C(=O)Nc2ccc(Cl)cc2)C(C)(C)c2ccccc21,.,.,.,.,133[activator],.
CCOC(=O)CSc1ccc2nnc(-c3cccs3)n2n1,.,.,.,.,.,.
COC(=O)c1ccc(COc2ccccc2/C=N/Nc2cccc(C(=O)O)c2)cc1,141[activator],121[activator],126[activator],124[activator],128[activator],128[activator]
Nc1nonc1-c1nc2ccccc2n1CC(=O)N/N=C/c1ccc(-c2ccccc2C(=O)O)o1,77,.,.,.,.,.
Cc1cc(-c2nnc3n2N=C(c2ccc(-c4ccccc4)cc2)CS3)n[nH]1,75.0,78.0,.,76.0,79.0,.
O=C(O)c1ccccc1CSc1ncccc1C(=O)O,.,.,.,.,.,.
Cc1ccc(NC(=O)CN2C(=O)S/C(=C\c3ccc(-c4cccc(C(=O)O)c4C)o3)C2=O)cc1C,.,.,.,79,.,.
CCOC(=O)c1ccccc1NC(=O)Cn1c(-c2nonc2N)nc2ccccc21,.,.,.,.,.,.
O=C(/C=C/c1ccccc1)NC(NC(=S)Nc1ccc(C(=O)O)cc1)C(Cl)(Cl)Cl (stereo unspecified),.,.,.,.,79,.
CC(=O)Nc1ccc(Nc2ccc3c4c(cc(=O)n3C)-c3ccccc3C(=O)c24)cc1,77.0,.,.,.,.,.
SMILES,Rac1 wt GTP bind,HRas wt GTP,Rab7 wt GTP bind,Cdc42 wt,Rab2A wt mod,Rac1 mut GTP
COc1cc(O)c(/C=N/NC(=O)c2ccncc2)c(OC)c1[N+](=O)[O-],.,.,.,.,.,.
Cc1ccc(N2C(=O)c3ccccc3C2Nc2cccnc2)nc1 (stereo unspecified),121[activator],.,.,.,.,.
COc1ccccc1CC(=O)NCCc1ccc(S(N)(=O)=O)cc1,.,.,.,.,.,.
Cc1nn(CCc2nn[nH]n2)c2nc(-c3ccc(C4CCCCC4)cc3)cc(C(F)(F)F)c12,79,.,.,77,.,78
COc1ccc(CN(C)C(=O)COC(=O)c2c(-c3ccccc3Cl)noc2C)cc1,.,.,.,.,.,.
COc1cc2ccccc2cc1C(=O)NC(=S)Nc1cccc(C(=O)O)c1,.,76,.,75,75,.
O=C(NCC(=O)N1CC(O)CC1C(=O)N1CC(O)CC1C(=O)OCc1ccccc1)OCc1ccccc1 (stereo unspecified),.,.,.,.,.,.
CC(=O)c1cc2c(cc1NC(=O)c1cccc(S(=O)(=O)N3CCN(C)CC3)c1)OCO2,78,.,.,.,.,.
COc1ccc(CCNc2nc(=S)[nH]c3cc(OC)c(OC)cc23)cc1OC,71,48,74,49,47,67
COc1ccc(/C=C/C(=O)Oc2cc(C)[nH]c(=O)c2[N+](=O)[O-])cc1OC,.,.,.,.,.,.
Cc1cc(C)c2nc(NNC(=O)c3cc(=O)c4ccccc4o3)sc2c1,.,.,.,77.0,79.0,71.0
Cc1cc2nc(/C(C#N)=C/c3ccncc3)[nH]c2cc1C,.,.,.,.,.,.
CC1(C)Cc2c(sc(NC(=S)NC(=O)c3ccccc3)c2C(=O)O)CO1,70,67,/,/,69,63
N#CCc1c(C#N)c(N)nc(N2CCN(S(=O)(=O)c3ccccc3)CC2)c1C#N,.,.,.,.,.,.
Cc1cccc2[nH]c(CN(C)Cc3nc(CC4CC4)no3)nc12,.,.,.,.,.,.
Cc1ccc(Cc2cnc(NC(=O)/C(C#N)=C/c3ccc(-c4ccc([N+](=O)[O-])cc4)o3)s2)cc1,.,.,79,.,.,.
O=C(CCCn1c(=O)[nH]c2ccc(Br)cc2c1=O)NCc1ccc(Cl)cc1,.,.,.,.,.,.
CCOc1cc(/C=N/NC(=O)c2cc(-c3cccnc3)nc3ccccc23)ccc1O,78.0,.,.,.,.,.
COc1ccc(-c2nnc3n2N=C(C)CS3)cc1OC,.,.,.,.,.,.
Cc1cc(C)c(C#N)c(SCc2ccccc2)n1,.,.,.,.,.,.
COC(=O)c1ccccc1NC(=O)CSCC(=O)Nc1ccccc1OC,.,.,76.0,.,.,.
O=C(O)c1ccc(CNCc2ccc(F)cc2)cc1,.,.,.,79.0,.,.
Cc1nnc(NC(=O)CSc2ccc3nnc(-c4ccccn4)n3n2)s1,.,.,.,.,.,.
O=C(Nc1ccccc1N1CCOCC1)C1CCN(S(=O)(=O)c2ccccc2F)CC1,.,.,.,.,.,.
Cc1ccc(NC(=O)c2ccc(NCc3ccco3)c([N+](=O)[O-])c2)cc1Cl,.,.,.,.,.,.
O=C(Nc1ccc(Cc2ccncc2)cc1)c1ccc(S(=O)(=O)N2CCCC2)cc1,.,.,.,.,.,.
NC(=S)N=Nc1c(O)[nH]c2cc(F)c(F)cc12,.,.,.,.,78,.
Cc1ccc(NC(=S)N(CCN2CCCCC2)Cc2ccco2)cc1Cl,.,.,.,.,.,.
